Sampled rows, rich in hits. Any-hit rate of the full collection: about 3.2%.
RE007 growth inh: qHTS Assay for Inhibitors of the HIV-1 protein Vpr; S. pombe RE007 Vpr strain, BacTiter-Glo ATP luminescence, 24 h; AID 651644, 2012; 360,000 tested, 0.21% active; Potency, µM (titrated, usually from 92.2 µM), without a hit: at the top dose activity change, negative = less growth, most hits filed as inhibitors; active = well fitted falling curve with a large enough effect; inconclusive = small, poorly fitted or top-dose-only effect; inactive = no such curve, though single readings can be large or run the other way; also: nearly all actives have a fitted effect of over 50% in size
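Fission yeast strain RE007, carrying one chromosomally integrated HIV-1 vpr copy, was seeded at OD 0.01 in PMG+AL medium with 23 nL pinned compound. After 24 h at 30 °C and 99% humidity, viability was read by BacTiter-Glo luminescence.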
LmPK inhibitor: qHTS Assay for Inhibitors of Leishmania Mexicana Pyruvate Kinase (LmPK). Potency, µM (doses to about 57.5 µM), for inactives: top-dose activity change, negative = inhibition, hits mostly inhibitors. Q27686. purified LmPK, Kinase-Glo ATP luminescence, 1 h. 290,000 tested, 0.37% active
Target sequence (Q27686 whole entry, looked up): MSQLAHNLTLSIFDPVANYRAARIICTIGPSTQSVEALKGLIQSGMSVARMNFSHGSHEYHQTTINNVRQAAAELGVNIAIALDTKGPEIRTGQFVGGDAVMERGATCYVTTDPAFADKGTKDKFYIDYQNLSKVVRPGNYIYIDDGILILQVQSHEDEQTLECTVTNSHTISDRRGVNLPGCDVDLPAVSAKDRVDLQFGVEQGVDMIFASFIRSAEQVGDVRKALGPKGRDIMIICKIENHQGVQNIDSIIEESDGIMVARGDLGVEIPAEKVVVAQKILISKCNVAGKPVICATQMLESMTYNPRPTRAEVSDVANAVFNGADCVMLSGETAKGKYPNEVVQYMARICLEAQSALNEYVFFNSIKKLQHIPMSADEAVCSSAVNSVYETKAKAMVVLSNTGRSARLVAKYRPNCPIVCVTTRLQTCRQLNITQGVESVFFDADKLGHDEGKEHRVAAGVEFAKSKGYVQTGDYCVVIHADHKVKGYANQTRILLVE
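In 50 mM imidazole pH 7.2 with 7 mM MgCl2, LmPK (0.1 nM) turned over PEP (0.5 mM) and ADP (0.1 mM) for 1 h at room temperature. Luciferase read-out of ATP.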
AMA1-RON2 inh: qHTS for Inhibitors of AMA1-RON; Towards Development of Antimalarial Drug Lead: Primary Screen; 360,000 tested, 0.2% active; Potency, µM (series often up to 58.2 µM), without a hit: at the top dose activity change, negative = inhibition, hits mostly inhibitors; AID 720542, 2013; AlphaScreen AMA1-biotinylated RON2 peptide binding; Plasmodium falciparum AMA1 (3D7) - RON2 peptide interaction;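 also: 0% = vehicle wells and -100% = peptide control; nearly all actives have a fitted effect of over 45% in size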
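AMA1 (3D7) with his tag at 25 nM final met compounds first, then biotinylated RON2 peptide at 25 nM; detection used donor plus acceptor beads, 10 µg/mL apiece, read by AlphaScreen after 30 min at room temperature.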
Sm TGR block: qHTS Assay for the Inhibitors of Schistosoma Mansoni Peroxiredoxins | purified TGR, DTNB reduction, TNB absorbance 405 nm | Potency, µM (doses to about 114 µM), for the others: top-dose activity change, negative = inhibition, hits mostly inhibitors | AID 485364, 2010 | Schistosoma mansoni thioredoxin glutathione reductase (TGR), Q962Y6 | 360,000 tested, 3% active; also: nearly all actives have a fitted effect of over 60% in size
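First, TGR (20 nM dispensed) and NADPH were mixed with compound. Second, a 15 min room-temperature incubation followed. Third, further NADPH and then DTNB were added to start the reaction. Finally, TNB absorbance was monitored kinetically.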
Tb PYK inh: qHTS of Trypanosoma Brucei Inhibitors; TbPYK enzyme, Kinase-Glo Plus ATP luminescence, 45 min; AID 624173, 2012; pyruvate kinase (Trypanosoma brucei), Q57TT1; Potency, µM (highest dose often 76.8 µM), for inactives: top-dose activity, negative = inhibition, most hits filed as inhibitors; 410,000 tested, 0.12% active; also: nearly all actives have a fitted effect of over 50% in size
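Glycolytic pyruvate kinase of T. brucei was incubated with substrate, test compound and 130 uM ADP for 45 minutes at room temperature. Luminescent Kinase-Glo Plus signal was measured after 10 minutes.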
* hit, by the source's call; [ ] = remark or other dose. Unless noted, calls follow the shape of the dose curve; as a rule, active = well fitted curve in the direction sought with a large enough effect; inconclusive = small, poorly fitted or top-dose-only effect, or another doubt; inactive = no such curve, though single readings can be large; an effect the other way counts as inactive or inconclusive. Unless noted, % is scaled to controls: 0 for no effect and ±100 for the full control effect; potency is read from the fitted curve at half-maximal effect.

What do the screens show for `COc1cc2c(cc1O)CCN[C@@]21CS[C@H]2c3c(OC(C)=O)c(C)c4c(c3C(COC1=O)N1C2C2c3c(cc(C)c(OC)c3O)CC([C@@H]1O)N2C)OCO4` (some centres undefined)?
Tb PYK inh: -3%

What do the screens show for `CCCOc1ccc(C2c3c(oc4ccccc4c3=O)C(=O)N2CCCN2CCOCC2)cc1` (centres undefined)?
RE007 growth inh: 0%; LmPK inhibitor: 1%; AMA1-RON2 inh: 6%; Sm TGR block: 35µM*; Tb PYK inh: -11%

Results for CN(Cc1ccccc1)S(=O)(=O)c1ccc2c(c1)n(C)c(=O)c(=O)n2C ?
RE007 growth inh: 4%; LmPK inhibitor: 0%; AMA1-RON2 inh: -2%; Sm TGR block: 9%; Tb PYK inh: 0%

How did Cn1c(=O)c(N)c2c3c(c(Br)ccc31)C(=O)c1ccccc1-2 do in these assays?
RE007 growth inh: 23%; LmPK inhibitor: -7%; AMA1-RON2 inh: -1%; Sm TGR block: 13µM*; Tb PYK inh: -2%

What do the screens show for `CCCn1c(/N=C/c2ccccc2O)nc2ccccc21`?
RE007 growth inh: -9%; LmPK inhibitor: -4%; AMA1-RON2 inh: 0%; Sm TGR block: -20%; Tb PYK inh: -1%

What do the screens show for `Nc1ccc(-c2nc3ccc(N)cc3s2)cc1`?
RE007 growth inh: inconclusive; LmPK inhibitor: 14µM*; AMA1-RON2 inh: -7%; Sm TGR block: 4%; Tb PYK inh: -9%

Results for O=C(c1ccc2nc(-c3ccco3)c(-c3ccco3)nc2c1)N1CCN(c2ccccc2)CC1 ?
RE007 growth inh: 7%; LmPK inhibitor: 0%; AMA1-RON2 inh: -24%; Sm TGR block: 35µM*; Tb PYK inh: -23%

Results for S=c1[nH]nc(-c2ccc(Cl)cc2Cl)n1-c1ccc2c(c1)OCCO2 ?
RE007 growth inh: 2%; LmPK inhibitor: inconclusive; AMA1-RON2 inh: 84%; Sm TGR block: 2%; Tb PYK inh: 6.3µM*

How did O=C(NC(=S)NC1CCCc2ccccc21)c1ccc(F)cc1 (centres undefined) do in these assays?
RE007 growth inh: 9%; LmPK inhibitor: 1%; AMA1-RON2 inh: 26%; Sm TGR block: 18µM*; Tb PYK inh: -8%

How did CN1c2ccccc2C(C)(C)C12CC(CCl)=NO2 (centres undefined) do in these assays?
RE007 growth inh: 12%; LmPK inhibitor: -1%; AMA1-RON2 inh: -8%; Sm TGR block: 40µM*; Tb PYK inh: 3%

Results for CCc1nc2nc(C)c(NS(=O)(=O)c3ccc(C(C)(C)C)cc3)c(=O)n2[nH]1 ?
Sm TGR block: -2%; Tb PYK inh: -3%

Results for Cc1ccc2c(c1)sc[n+]2Cc1ccccc1 ?
RE007 growth inh: -1%; LmPK inhibitor: 4%; AMA1-RON2 inh: inconclusive; Sm TGR block: 5.6µM*; Tb PYK inh: inconclusive

How did COc1ccc(NC(=O)Cn2c(=O)oc3cc(S(=O)(=O)N4CCC(C)CC4)ccc32)c(OC)c1 do in these assays?
Sm TGR block: 0%; Tb PYK inh: 1%

Results for Clc1ccc(-c2nc3ccccc3[nH]2)cn1 ?
RE007 growth inh: -17%; LmPK inhibitor: 25µM*; AMA1-RON2 inh: -3%; Sm TGR block: 9%; Tb PYK inh: -9%

How did O=[N+]([O-])c1ccc(S(=O)(=O)c2cccc(C(F)(F)F)c2)nc1 do in these assays?
RE007 growth inh: 40µM*; AMA1-RON2 inh: -20%; Tb PYK inh: 2%

How did Cc1cccc2c1c1ccc3c(c1n2C)C(=O)C=CC3=O do in these assays?
LmPK inhibitor: inconclusive; AMA1-RON2 inh: -22%; Sm TGR block: 2.5µM*; Tb PYK inh: -7%

How did Oc1ccc(-c2n[nH]c(=S)n2-c2ccc3c(c2)OCCO3)c(O)c1 do in these assays?
LmPK inhibitor: inconclusive; AMA1-RON2 inh: 54%; Sm TGR block: -6%; Tb PYK inh: 2.8µM*

What do the screens show for `Cc1ccc(S(=O)(=O)c2nc(S(C)(=O)=O)sc2N(C)C)cc1`?
RE007 growth inh: 1%; LmPK inhibitor: -1%; AMA1-RON2 inh: -5%; Sm TGR block: 25µM*; Tb PYK inh: -9%

What do the screens show for `CCOC(=O)Cc1ccc(NC(=O)N2CCOc3ccc(C)cc32)cc1`?
Sm TGR block: 6%; Tb PYK inh: -2%

Results for O=C(COc1ccccc1)Nc1nccs1 ?
RE007 growth inh: -9%; LmPK inhibitor: 14µM*; AMA1-RON2 inh: 0%; Sm TGR block: -1%; Tb PYK inh: -16%

Results for Cc1ccccc1CNC(=O)c1cccc(NC(=O)N2CCSc3ncccc32)c1 ?
Sm TGR block: -7%; Tb PYK inh: -11%[15.4 µM]

How did COc1ccc([C@]23Cc4ccccc4C(O2)C2=C(O3)C(=O)c3ccccc3C2=O)cc1 do in these assays?
LmPK inhibitor: 0%[11.5 µM]; Sm TGR block: 7.1µM*

What do the screens show for `O=C(/C=C/c1ccc([N+](=O)[O-])cc1)c1cccnc1`?
RE007 growth inh: 16µM*; LmPK inhibitor: -3%; AMA1-RON2 inh: -15%; Sm TGR block: 16µM*; Tb PYK inh: -20%

Results for Cn1c2ccccc2c2c(C(=O)NCc3ccco3)cn(C3CCCCC3)c(=O)c21 ?
RE007 growth inh: 9%; LmPK inhibitor: 2%; AMA1-RON2 inh: 0%; Sm TGR block: 79µM*; Tb PYK inh: -30%

How did COc1cccc(N2C(=O)/C(=C/c3ccc(C)o3)C(=O)NC2=S)c1 do in these assays?
RE007 growth inh: 2%; LmPK inhibitor: 13%; AMA1-RON2 inh: 33%; Sm TGR block: 1.8µM*; Tb PYK inh: inconclusive

How did Cc1ccc2c(CNCCc3ccco3)c(C(=O)O)n(Cc3ccc(F)cc3)c2c1 do in these assays?
Sm TGR block: 40µM*; Tb PYK inh: -4%

Results for O=C(Cn1c(=O)n(Cc2nc(-c3ccccc3)no2)c(=O)c2ccccc21)Nc1cccc(C(F)(F)F)c1 ?
Sm TGR block: 9%; Tb PYK inh: -6%

Results for CCCc1nc([N+](=O)[O-])c(S(=O)(=O)c2ccccc2)n1CC(C)C ?
RE007 growth inh: 3%; LmPK inhibitor: 3%; AMA1-RON2 inh: 7%; Sm TGR block: 0.89µM*; Tb PYK inh: -4%

Compound activity from PubChem.
